Data published in PubChem BioAssay AID1159580 (chemical genetic matrix, 2015).
Values joined by “and” are separate entries in the source; they are usually repeats but may differ in a detail not shown here. Identical values can stand only once. Screen size: about 5,500 compounds; about 2,000 (36%) were called active. About 18% were inconclusive and are not listed. Rule as the data show it: active = normalized growth mostly below about 0.91 (no sharp cut-off); inconclusive = no clear call, values can overlap the other calls; inactive = mostly above about 0.92. The list shows a part of the results.

Experiment: chemical genetic growth profiling, strain panel (AID 1159580);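 also: tested at 20 µM; growth read once vehicle control cultures reached saturation at 30 °C; 1 = growth at the plate median or of vehicle wells; lower values mean less growth of the strain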
Conditions: S. cerevisiae deletion strains, growth OD

Measured: normalized growth

O=C1CCCC2C3CC(CN12)[C@@H]1CCCCN1C3 (stereo not given in full)
inactive: locus YAL013W, strain DEP1, active compounds read low 1.02 | locus YAL021C, strain ccr4, active compounds read low 0.988 | locus YAL026C, strain drs2, active compounds read low 1.01 | locus YAL030W, strain snc1, active compounds read low 0.995 | locus YBL061C, strain skt5, active compounds read low 0.995 | locus YBR009C, strain hhf1, active compounds read low 0.999 | locus YBR021W, strain FUR4, active compounds read low 1.04 | locus YBR023C, strain chs3, active compounds read low 1 | locus YBR171W, strain sec66, active compounds read low 0.992 | locus YBR229C, strain ROT2, active compounds read low 0.985 | locus YBR231C, strain swc5, active compounds read low 0.996 | locus YBR279W, strain paf1, active compounds read low 1 | locus YCL011C, strain gbp2, active compounds read low 0.995 | locus YCL016C, strain dcc1, active compounds read low 0.993 | locus YCL029C, strain bik1, active compounds read low 0.982 | locus YCL061C, strain MRC1, active compounds read low 0.998 | locus YCL069W, strain vba3, active compounds read low 0.999 | locus YCR088W, strain abp1, active compounds read low 0.987 | locus YDL005C, strain med2, active compounds read low 0.991 | locus YDL035C, strain GPR1, active compounds read low 1.02 | locus YDL040C, strain nat1, active compounds read low 0.991 | locus YDL074C, strain BRE1, active compounds read low 1 | locus YDL101C, strain DUN1, active compounds read low 0.988 | locus YDL134C, strain PPH21, active compounds read low 0.993 | locus YDL185W, strain tfp1, active compounds read low 0.984 | locus YDL192W, strain arf1, active compounds read low 0.987 | locus YDR001C, strain nth1, active compounds read low 1 | locus YDR069C, strain doa4, active compounds read low 1.01 | locus YDR101C, strain arx1, active compounds read low 0.988 | locus YDR137W, strain rgp1, active compounds read low 1.01 | locus YDR159W, strain sac3, active compounds read low 0.987 | locus YDR162C, strain NBP2, active compounds read low 1.01 | locus YDR195W, strain ref2 0.981 | locus YDR297W, strain sur2, active compounds read low 0.993 | locus YDR318W, strain mcm21, active compounds read low 1 | locus YDR334W, strain swr1, active compounds read low 1.02 | locus YDR335W, strain msn5, active compounds read low 0.998 | locus YDR388W, active compounds read low 0.997 | locus YDR392W, strain spt3, active compounds read low 0.927 | locus YDR502C, strain sam2, active compounds read low 0.989 | locus YEL003W, strain gim4, active compounds read low 1 | locus YEL037C, strain rad23, active compounds read low 1.01 | locus YEL061C, strain CIN8 (second series), active compounds read low 0.998 | locus YEL061C, strain CIN8, active compounds read low 0.997 | locus YER015W, strain faa2, active compounds read low 1.01 | locus YER016W, strain bim1, active compounds read low 0.995 | locus YER110C, active compounds read low 0.977 | locus YER111C, strain swi4, active compounds read low 0.998 | locus YER155C, strain BEM2 (second series), active compounds read low 1.02 | locus YER155C, strain BEM2, active compounds read low 0.98 | locus YER167W, strain BCK2, active compounds read low 1.01 | locus YFR010W, strain ubp6, active compounds read low 1 | locus YGL078C, strain dbp3, active compounds read low 0.995 | locus YGL086W, strain mad1, active compounds read low 1 | locus YGL167C, strain pmr1, active compounds read low 0.991 | locus YGL173C, strain kem1, active compounds read low 0.979 | locus YGL227W, strain vid30, active compounds read low 1 | locus YGL240W, strain doc1, active compounds read low 1 | locus YGL248W, strain PDE1, active compounds read low 0.995 | locus YGL253W, strain hxk2, active compounds read low 1 | locus YGR078C, strain PAC10, active compounds read low 1.01 | locus YGR135W, strain pre9, active compounds read low 1 | locus YGR229C, strain SMI1, active compounds read low 1.02 | locus YGR252W, strain gcn5, active compounds read low 1 | locus YHR013C, strain ard1, active compounds read low 0.984 | locus YHR027C, strain rpn1, active compounds read low 0.988 | locus YHR030C, strain SLT2, active compounds read low 0.993 and 0.983 | locus YHR079C, strain IRE1 (second series), active compounds read low 1 | locus YHR079C, strain IRE1, active compounds read low 1.01 | locus YHR094C, strain hxt1, active compounds read low 0.982 | locus YHR129C, strain ARP1, active compounds read low 0.983 | locus YHR142W, strain chs7, active compounds read low 0.996 | locus YHR200W, strain rpn10, active compounds read low 0.997 | locus YIL066C, strain RNR3, active compounds read low 1 | locus YIL073C, strain SPO22, active compounds read low 1.02 | locus YIL125W, strain kgd1, active compounds read low 0.994 | locus YIR030C, strain dcg1, active compounds read low 0.993 | locus YJL092W, strain hpr5, active compounds read low 1 | locus YJL095W, strain BCK1 (second series), active compounds read low 0.99 | locus YJL095W, strain BCK1, active compounds read low 0.983 and 0.957 | locus YJL115W, strain asf1, active compounds read low 0.989 | locus YJL129C, strain trk1, active compounds read low 0.99 | locus YJL134W, strain LCB3, active compounds read low 0.997 | locus YJL154C, strain vps35, active compounds read low 0.993 | locus YJL164C, strain tpk1, active compounds read low 1 | locus YJL166W, strain qcr8, active compounds read low 0.989 | locus YJL168C, strain set2, active compounds read low 1 | locus YJL187C, strain SWE1 (second series), active compounds read low 0.987 | locus YJL187C, strain SWE1, active compounds read low 0.996 | locus YJR043C, strain POL32, active compounds read low 1.04 | locus YJR066W, strain TOR1, active compounds read low 0.992 | locus YKL009W, strain mrt4, active compounds read low 0.974 | locus YKL068W, active compounds read low 0.99 | locus YKL085W, strain MDH1 (second series), active compounds read low 1.01 | locus YKL085W, strain MDH1, active compounds read low 1.01 | locus YKL160W, strain elf1, active compounds read low 0.982 | locus YKR001C, strain vps1, active compounds read low 1.01 | locus YKR026C, strain gcn3, active compounds read low 0.99 | locus YKR091W, strain srl3, active compounds read low 1 | locus YLL001W, strain dnm1, active compounds read low 0.979 | locus YLL026W, active compounds read low 0.989 | locus YLL041C, strain sdh2, active compounds read low 1 | locus YLR027C, strain aat2, active compounds read low 0.99 | locus YLR039C, strain RIC1, active compounds read low 1.04 | locus YLR058C, strain SHM2, active compounds read low 0.992 | locus YLR102C, strain apc9, active compounds read low 0.992 | locus YLR113W, strain HOG1, active compounds read low 0.977 | locus YLR221C, strain rsa3, active compounds read low 0.981 | locus YLR258W, strain gsy2, active compounds read low 0.999 | locus YLR262C, strain YPT6 (second series), active compounds read low 0.986 | locus YLR262C, strain YPT6, active compounds read low 1.04 | locus YLR268W, strain sec22, active compounds read low 0.979 | locus YLR320W, strain mms22, active compounds read low 0.979 | locus YLR330W, strain CHS5, active compounds read low 1.01 | locus YLR342W, strain FKS1 (second series), active compounds read low 1.01 | locus YLR342W, strain FKS1, active compounds read low 1.01 | locus YLR357W, strain rsc2, active compounds read low 0.979 | locus YLR370C, strain arc18, active compounds read low 1 | locus YLR371W, strain rom2, active compounds read low 0.984 | locus YLR384C, strain iki3, active compounds read low 1.01 | locus YLR418C, strain cdc73, active compounds read low 1.02 | locus YML016C, strain PPZ1, active compounds read low 0.978 | locus YML032C, strain rad52, active compounds read low 1 | locus YML120C, strain ndi1, active compounds read low 0.996 | locus YML124C, strain tub3, active compounds read low 0.991 | locus YMR058W, strain fet3, active compounds read low 1.01 | locus YMR078C, strain ctf18, active compounds read low 0.991 | locus YMR125W, strain sto1, active compounds read low 0.975 | locus YMR129W, active compounds read low 0.995 | locus YMR205C, strain PFK2, active compounds read low 0.978 | locus YMR223W, strain ubp8, active compounds read low 0.995 | locus YMR231W, strain pep5, active compounds read low 0.999 | locus YMR307W, strain GAS1, active compounds read low 1.06 | locus YNL067W, strain RPL9B, active compounds read low 0.993 | locus YNL071W, strain lat1, active compounds read low 0.997 | locus YNL153C, strain GIM3, active compounds read low 0.993 | locus YNL183C, strain NPR1, active compounds read low 0.967 | locus YNL209W, strain ssb2, active compounds read low 1 | locus YNL233W, strain BNI4, active compounds read low 0.998 | locus YNL248C, strain rpa49, active compounds read low 0.993 | locus YNL250W, strain rad50, active compounds read low 0.984 | locus YNL271C, strain bni1, active compounds read low 0.991 | locus YNL298W, strain CLA4, active compounds read low 1 | locus YNL307C, strain MCK1, active compounds read low 0.985 | locus YNL322C, strain KRE1 (second series), active compounds read low 0.979 | locus YNR049C, strain mso1, active compounds read low 0.994 | locus YNR052C, strain pop2, active compounds read low 0.993 | locus YOL006C, strain TOP1, active compounds read low 0.968 | locus YOL012C, strain htz1 2.29 | locus YOL147C, strain pex11, active compounds read low 0.992 | locus YOR001W, strain rrp6, active compounds read low 1.03 | locus YOR061W, strain CKA2, active compounds read low 0.988 | locus YOR069W, strain VPS5, active compounds read low 0.982 | locus YOR070C, strain gyp1, active compounds read low 1.02 | locus YOR080W, strain dia2, active compounds read low 0.986 | locus YOR083W, strain WHI5, active compounds read low 0.973 | locus YOR106W, strain vam3, active compounds read low 1 | locus YOR136W, strain idh2, active compounds read low 0.985 | locus YOR144C, strain elg1, active compounds read low 0.998 | locus YOR184W, strain ser1, active compounds read low 0.991 | locus YOR231W, strain MKK1, active compounds read low 1.01 | locus YOR265W, strain rbl2, active compounds read low 1 | locus YOR270C, strain vph1, active compounds read low 1.03 | locus YOR290C, strain snf2, active compounds read low 0.975 | locus YOR316C, strain cot1, active compounds read low 0.993 | locus YPL051W, strain arl3, active compounds read low 0.993 | locus YPL078C, strain atp4, active compounds read low 0.997 | locus YPL106C, strain sse1, active compounds read low 0.968 | locus YPL240C, strain hsp82, active compounds read low 0.999 | locus YPL256C, strain CLN2, active compounds read low 1.01 | locus YPR119W, strain clb2, active compounds read low 0.999 | locus YPR141C, strain kar3, active compounds read low 0.982 | locus YPR163C, strain tif3, active compounds read low 0.996 | locus YPR167C, strain met16, active compounds read low 0.995 | strain wtn01, active compounds read low 0.967
